# Screening data deposited in PubChem by National Center for Advancing Translational Sciences (NCATS).
# Most compounds without a hit are left out; they make up all but 1.7% or so of the library.
# KCNH2 WT inh = qHTS for Inhibitors of KCHN2 3.1: Wildtype qHTS; activity change, % at 1.84 µM; 340,000 tested, 0.37% active; U2OS, BacMam KCNH2, thallium flux FluxOr; active compounds read low; Voltage-gated inwardly rectifying potassium channel KCNH2 (Homo sapiens), Q12809;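 active means maximum activity change below -70%; inconclusive means maximum activity change between -70% and -50%; inactive means maximum activity change above -50%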
#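 U2OS cells transduced with wild-type KCNH2 virus are loaded with FluxOr dye for 45 min, and thallium flux is measured in kinetic reads before and after stimulation buffer. Rate constants are normalized to DMSO controls.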
# pAkt inh = HTS Assay for Inhibitors of Akt Phophorylation: Primary Screen. Neuro2A IGF-stimulated pAkt S473 HTRF, 20 min; active compounds read low. activity change, % for hits at 50 µM. 360,000 tested, 0.32% active. AID 651550, 2012; in the data active means activity change below about -80%; inconclusive means mostly about -51% to -80%
#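 Single-point screen (50 µM final compound) in Neuro2A cells stimulated 20 min with 6 nM IGF at 37 deg C. After lysis, Ser473-phosphorylated Akt read by HTRF (ex 330 nm, em 615/665 nm) as the 665/615 ratio.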
# RXFP1 ag = qHTS Assay for Agonists of the Relaxin Receptor RXFP1; Potency, µM (top dose mostly 57.5 µM), for inactives: top-dose activation, usual class: activators; 370,000 tested, 0.3% active; Relaxin receptor 1 (Homo sapiens), Q9HBX9; HEK293T-RXFP1 cAMP TR-FRET, 30 min; response scale: percent of porcine relaxin response, buffer zero; active means well fitted activation curve with a large enough effect; inconclusive means small, poorly fitted or top-dose-only effect; further: potency means the concentration at half of the fitted maximal effect; nearly all actives have a fitted effect of over 60% in size
# Target sequence (Q9HBX9 whole entry, looked up): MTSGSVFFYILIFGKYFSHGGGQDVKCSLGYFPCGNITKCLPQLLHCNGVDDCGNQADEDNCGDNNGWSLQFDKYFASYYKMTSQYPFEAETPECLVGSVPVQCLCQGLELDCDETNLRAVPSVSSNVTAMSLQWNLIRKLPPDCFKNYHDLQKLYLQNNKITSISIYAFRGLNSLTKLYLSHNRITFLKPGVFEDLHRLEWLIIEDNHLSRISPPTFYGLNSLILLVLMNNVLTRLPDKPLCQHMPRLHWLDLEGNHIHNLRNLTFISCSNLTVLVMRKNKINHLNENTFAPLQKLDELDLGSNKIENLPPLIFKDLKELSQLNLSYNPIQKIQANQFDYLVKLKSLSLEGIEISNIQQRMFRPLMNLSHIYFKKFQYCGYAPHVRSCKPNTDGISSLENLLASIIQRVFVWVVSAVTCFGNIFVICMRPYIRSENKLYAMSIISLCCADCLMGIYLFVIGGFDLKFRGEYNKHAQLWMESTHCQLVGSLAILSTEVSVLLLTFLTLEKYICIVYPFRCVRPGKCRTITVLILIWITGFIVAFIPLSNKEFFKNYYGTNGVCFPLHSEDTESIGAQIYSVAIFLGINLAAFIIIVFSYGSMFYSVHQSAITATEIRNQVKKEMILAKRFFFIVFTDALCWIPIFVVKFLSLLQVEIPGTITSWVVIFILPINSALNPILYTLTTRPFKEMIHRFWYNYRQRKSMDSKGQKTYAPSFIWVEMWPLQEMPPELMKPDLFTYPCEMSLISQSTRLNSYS
#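 HEK293 cells stably expressing RXFP1, treated 30 min at 37C with compounds plus PDE4 inhibitor Ro 20174; cAMP measured by HTRF TR-FRET. Normalized to buffer and 29 nM porcine relaxin; EC50 by Hill fit.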
# RXFP1 antagonist = qHTS Assay for Antagonists of the Relaxin Receptor RXFP1; activity change, negative = inhibition, % at 57.5 µM; 350,000 tested, 0.59% active; Relaxin receptor 1 (Homo sapiens), Q9HBX9; AID 1259400, 2018; HEK293-RXFP1, relaxin-stimulated cAMP HTRF, 30 min; active compounds read low;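 active means activity change of -60% or lower, but not beyond a set lower limit; inconclusive means change between -60% and -40%, or beyond the set limit; inactive means change above -40%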
# KCNH2 3.1 block = qHTS for Inhibitors of KCHN2 3.1: Mutant qHTS | Potassium voltage-gated channel subfamily H member 2, brain isoform KCNH2 3.1 (human) | U2OS KCNH2 3.1, thallium flux FluxOr; active compounds read low | activity change, % (tested at about 1.8 µM) | 340,000 tested, 0.95% active | AID 720553, 2013;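 active means maximum activity change below -70%; inconclusive means maximum activity change from -70% to -50%; inactive means maximum activity change above -50%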;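 further: thallium influx rate constant from kinetic fluorescence after stimulation buffer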
#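 Steps: virus added to U2OS suspension (4 h, RT, dark); medium with 10% FBS added, cells plated, 37 C overnight; FluxOr/Red40 loading buffer 45 min RT; stimulation buffer, 2 min kinetic read; rate constant normalized.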
# The depositor's hits bear a star; i = inactive; ? = inconclusive; . = not tested or not shown. On the % scale 0 is the no-effect control and ±100 the full control effect.
SMILES,KCNH2 WT inh,pAkt inh,RXFP1 ag,RXFP1 antagonist,KCNH2 3.1 block
O=C(O)c1ccc2c3c(cccc13)C(=O)N(c1ccccc1)C2=O,-1,i,5%,-5,-104*
COc1ccc(/C=C/C(=O)NCCCN2CCCC2)cc1,20,i,-3%,3,-4
NS(=O)(=O)c1cccc(NC(=O)c2ccc3nc[nH]c3c2)c1,-9,i,6%,-4,-8
COc1cc(C)c(C(=O)CC(=O)c2c(C)cc(OC)cc2C)c(C)c1,-10,i,.,-66*,16
Cn1cnc2c(=O)oc3ccc(S(=O)(=O)N4CCN(c5cccc(Cl)c5)CC4)cc3c21,.,.,7%,-3,.
Cc1cccc(N2CCN(C(=O)c3cc4ccc5cccnc5c4[nH]3)CC2C)c1 (stereo not drawn),.,.,-3%,-61*,.
O=C(O)CCCC(=O)Nc1ccc(OCc2nc3ccccc3s2)cc1,i,i,2%,-5,-9
Clc1nnc(NC2CCCCC2)c(Cl)c1Cl,11,i,.,5,-77*
O=C(CCn1c(=S)[nH]c2cc3c(cc2c1=O)OCO3)NCc1ccccc1Cl,-8,i,?,-70*,3
COc1cccc(CNC(=O)CCC2CCCN(C(=O)CCC(F)(F)F)C2)c1 (stereo not drawn),-9,i,-1%,7,-8
O=C(CS(=O)(=O)c1ccc(Cl)cc1)Nc1nnc(-c2cccs2)o1,2,i,3%,-75*,-2
c1ccc(CSc2nnc(-c3ccccc3)c(-c3ccccc3)n2)cc1,8,i,.,.,-5
O=C(c1cc(=O)[nH]c2ccccc12)N1CCN(S(=O)(=O)c2ccc(Cl)cc2)CC1,-115*,i,1%,-3,-9
O=C(COC(=O)c1ccc(Br)o1)NCc1ccc(F)cc1,-8,i,-2%,3,2
CCOC(=O)c1oc2ccccc2c1COC(=O)CNC(=O)c1cccc(C)c1,-1,i,0%,-7,-80*
CC(Oc1ccc(F)cc1)C(=O)Nc1cccc(-c2nn[nH]n2)c1 (stereo not drawn),-86*,i,2%,7,29
O=C(CS)Nc1ccc2ccccc2c1,1,i,2%,-102*,-3
COc1ccc(CCNC(=O)c2c(Cl)ccc(Cl)c2OC)cc1OC,-1,i,0%,2,-96*
O=C(NCCCn1ccnc1)/C(=C\c1cccnc1)NC(=O)c1ccccc1F,-3,i,-1%,0,-6
O=C(NCc1ccc(Cl)cc1)C1CCCN(c2nc3ccccc3n3cccc23)C1 (stereo not drawn),.,.,3%,-64*,.
c1ccc(Oc2ccc(-c3ccnc4nc(N5CCOCC5)nn34)cc2)cc1,-10,i,9%,-12,-118*
CSc1ccccc1NC(=O)c1c(Br)cnn1C,-5,-122%*,1%,-9,3
CC(C)OCCCNC(=O)C1CCC(CNS(=O)(=O)c2cccc3nsnc23)CC1 (stereo not drawn),-1,i,-1%,.,12
Nc1[nH]c(=S)[nH]c(=O)c1-c1ccccc1,-183*,i,1%,-21,7
Cc1cccc(-c2cc3nc(C)cc(N4CC(C)CC(C)C4)n3n2)c1 (stereo not drawn),-2,i,-1%,-8,-120*
SMILES,KCNH2 WT inh,pAkt inh,RXFP1 ag,RXFP1 antagonist,KCNH2 3.1 block
COc1ccc(S(=O)(=O)N2CCN(Cc3ccc(Cl)cc3)CC2)cc1,6,i,2%,-3,-1
CCc1ccc(/C=N/NC(=O)c2cc(-c3ccncc3)nc3ccccc23)s1,-23,i,2%,2,-10
Cc1nc2ccccc2n1CCOc1ccc([N+](=O)[O-])cc1,45,i,0%,-3,-79*
O=c1[nH]ncc(N2CCCCCC2)c1Cl,-9,i,1%,8,-100*
COc1cnn(-c2cccc(Cl)c2)c(=O)c1Cl,0,i,.,2,-100*
COc1ccccc1Nc1ccc([N+](=O)[O-])cn1,5,i,-1%,-5,-10
CC(=O)c1ccc(S(=O)(=O)Nc2cccc(-c3ccc(N4CCCCC4)nn3)c2)cc1,.,.,-2%,-17,.
CC1(C)Cc2c(sc3ncnc(NN)c23)CO1,10,i,13µM*,9,4
S=C(NCc1ccc(Cl)cc1)NCc1ccccn1,-5,i,1%,-2,2
CCOC(=O)CN1C(=O)C(Sc2n[nH]c(-c3cccc(C)c3)n2)CCc2ccccc21 (stereo not drawn),14,i,2%,-12,4
COc1cc(NC(=O)c2ccc(COc3ccccc3Br)o2)cc(OC)c1OC,2,i,0%,5,11
COc1ccccc1O,-9,i,-2%,7,7
Cc1cc(C)n(CC(O)COc2c(C)cccc2C)n1 (stereo not drawn),-1,i,0%,1,-2
CCOc1ccc(CCNC(=O)c2cccs2)cc1OCC,1,i,0%,6,-86*
C=CCn1c(SCC(=O)Nc2ccc(S(N)(=O)=O)cc2)nnc1-c1cnccn1,-143*,i,1%,-3,-12
O=C(CCC1COc2ccccc2O1)N1CCCC1 (stereo not drawn),-25,-100%*,1%,5,-5
COc1cccc(CN(C)C(=O)c2cc(COc3c(F)cccc3F)on2)c1,7,i,0%,11,-4
O=C(NCCc1ccccc1)c1ccc(-c2ccc(F)cc2)o1,7,i,3%,-13,8
COc1cc(F)cc(C2=CC(=O)C[C@H](c3ccc(F)cc3)C2)c1,2,i,0%,.,-36
Cn1nc(-c2ccc(Cl)cc2)nc2c(=O)n(C)c(=O)nc1-2,.,.,4.5µM*,.,.
Cc1cccc(CN2CCN(CCCc3ccccc3)CC2)c1,.,.,-1%,.,.
Cc1ccc(Nc2nc(Cl)nc(NC3CCCCC3)n2)cc1,1,i,1%,-17,-93*
